± gives the standard deviation of the averaged measurements.
system: SUM149; experiment: percent difference in area under dose-response curve of relative cell number, RPMI vs HPLM; higher = drug relatively more effective in HPLM than RPMI (negative = less effective in HPLM); details: treatment time: 72 h; dose range: 10-point, 1 nM to 20 µM; media compared: RPMI vs HPLM
Experimental: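 SUM149 triple-negative breast cancer cells, 500 cells/well in 384-well plates, were grown in RPMI or human plasma-like medium (HPLM) with 5% dialyzed FBS. They were pin-transferred with an anticancer plus metabolic-inhibitor library in 10-point dose series (20 µM to 1 nM). After 72 h, cells were fixed, stained with bisbenzimide and counted by Acumen plate cytometry. The AUC of relative survival vs dose was computed per medium, and the percent difference in AUC between RPMI and HPLM is reported.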

SMILES | percent difference in area under dose-response curve
Cc1cc2c(C(C)C)c(O)c(O)c(C=O)c2c(O)c1-c1c(C)cc2c(C(C)C)c(O)c(O)c(C=O)c2c1O [Gossypol] | -5.85 ± 4.1%
CC(=O)N[C@H]1[C@@H](O[C@@H]2O[C@H](CC(O)[C@H]3O[C@@H](n4ccc(=O)[nH]c4=O)[C@H](O)[C@@H]3O)[C@H](O)[C@H](O)[C@H]2NC(=O)/C=C/CC(C)C)O[C@H](CO)[C@@H](N)[C@@H]1O (some centres undefined) [Tunicamycin] | -6.39%
Oc1cc(Cl)ccc1Oc1ccc(Cl)cc1Cl [Triclosan] | 2.04%
NC(=O)c1ccc(N)nc1 [6_Aminonicotinamide] | -3.77%
C=C(C)[C@H]1Cc2c(ccc3c2O[C@@H]2COc4cc(OC)c(OC)cc4[C@@H]2C3=O)O1 [Rotenone] | -23%
C/C=C(/C)C(=O)O[C@H]1C(C)=C2[C@H]([C@@H]1OC(=O)CCCCCCC)[C@@](C)(OC(C)=O)C[C@H](OC(=O)CCC)[C@@]1(O)[C@H]2OC(=O)[C@@]1(C)O [Thapsigargin] | -31.9%
c1ccc2c(c1)[I+]c1ccccc1-2 [Diphenyleneiodonium_chloride] | -42%
C/C(=C\c1csc(C)n1)[C@@H]1C[C@@H]2O[C@]2(C)CCC[C@H](C)[C@H](O)[C@@H](C)C(=O)C(C)(C)[C@@H](O)CC(=O)O1 [Epothilone_B] | -49.1%
C[S+]([O-])CCCCN=C=S (centres undefined) [Sulforaphane] | -4.37%
CC(C)[C@]12O[C@H]1[C@@H]1O[C@]13[C@]1(O[C@H]1C[C@H]1C4=C(CC[C@@]13C)C(=O)OC4)[C@@H]2O [Triptolide] | -67%
C/C(=C\c1csc(C)n1)[C@@H]1C[C@@H]2O[C@@H]2CCC[C@H](C)[C@H](O)[C@@H](C)C(=O)C(C)(C)[C@@H](O)CC(=O)O1 [Epothilone_A] | -32.6%
CC(=O)c1c(O)c(C)c(O)c(Cc2c(O)c3c(c(C(=O)/C=C/c4ccccc4)c2O)OC(C)(C)C=C3)c1O [Rottlerin] | -6.49%
Cc1sc2c(c1C)C(c1ccc(Cl)cc1)=N[C@@H](CC(N)=O)c1nnc(C)n1-2 | -25.8%
S=C=NCCc1ccccc1 | -5.8%
O=C1CSC(c2ccccc2Cl)c2cc(Cl)ccc2N1 (centres undefined) | 4.73%
CCOc1ccccc1-n1c(C(C)N2CCN(C(=O)COc3ccc(Cl)cc3)CC2)nc2ccccc2c1=O (centres undefined) [Erastin] | -2.91%
CC[C@@H]1/C=C/C=C/C[C@H](C)[C@H](O)[C@](C)(O)C(=O)[C@H](C)[C@@H](O)[C@H](C)C(=O)[C@H](C)[C@@H](O)[C@H](C)/C=C/C(=O)O[C@H]2[C@@H](C)[C@@H](CC1)O[C@@]1(CC[C@@H](C)[C@@H](C[C@H](C)O)O1)[C@@H]2C [Oligomycin_A] | -41%
Cn1c(CCCC(=O)O)nc2cc(N(CCCl)CCCl)ccc21 [Bendamustine_HCL] | -4.52%
CC1=CC(=O)c2c(O)cccc2C1=O [Plumbagin] | -4.04%
[N-]=[N+]=CC(=O)OC[C@H](N)C(=O)O [Azaserine] | -16.2%
N#Cc1cn([C@@H]2O[C@H](CO)[C@@H](O)[C@H]2O)c2ncnc(N)c12 [Toyocamycin] | -27.1%
O=S(=O)(CC1CS1)c1ccc(Oc2ccccc2)cc1 (centres undefined) | 4.58%
O=C(O)CCCc1ccc(N(CCCl)CCCl)cc1 [Chloroambucil] | -5.32%
CCCCCC[C@H]1C(=O)O[C@H](C)[C@H](NC(=O)c2cccc(NC=O)c2O)C(=O)O[C@@H](C)[C@@H]1OC(=O)CC(C)C [Antimycin_A] | -6.05%

— the supplement of paper PMC11383364
